Most compounds without a hit are left out; they make up all but 4.2% or so of the library.
TIM10 inh – TIM10 yeast growth inhibition; actives 1.4% (n = 330,000); S. cerevisiae TIM10 strain growth, BacTiter-Glo luminescence, 24 h; AID 463195; inhibition, % at 10 µM;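 active = inhibition of 40% or more at the single tested concentration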;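 note: wild-type TIM10 isogenic control strain grown at permissive 25 °C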
tim10-1 inh – tim10-1 yeast growth inhibition. S. cerevisiae tim10-1 ts strain growth, BacTiter-Glo, 24 h. inhibition, % at 20 µM. AID 463190. actives 2.2% (n = 330,000);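 active = inhibition of at least 40%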;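 note: mutant grown at 25 °C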
NALP1 inh – inhibitors of NALP1 inflammasome in yeast. S. cerevisiae NALP1/ASC/caspase-1 growth, X-gal OD620, 72 h. inhibition, % at 10 µM. actives 0.61% (n = 280,000); in the data active = inhibition mostly above about 24%, no sharp cut-off; inactive = mostly below about 32%
NALP3 yeast inh – NALP3 inhibition in yeast | actives 0.39% (n = 330,000) | inhibition, % at 10 µM | AID 2825 | Yeast reconstituted NLRP3/ASC/caspase-1, beta-gal luminescence, 24 h;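 active = inhibition of 50% or more; inactive = inhibition below 50%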
V-ATPase pHluor – regulators of yeast V-ATPase proton transport; actives 0.37% (n = 350,000); S. cerevisiae, pHLuorin cytosolic pH fluorescence; response, % at 10 µM; in the data active = response mostly above about 7.3%, no sharp cut-off; inactive = mostly below about 5.4%; note: actives read high
tim23-1 inh – tim23-1 yeast growth inhibition | S. cerevisiae tim23-1 growth, BacTiter-Glo luminescence, 24 h | actives 1.3% (n = 330,000) | inhibition, % at 20 µM;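 active = growth inhibition of the mutant yeast at or above 50%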;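 note: temperature-sensitive mutant grown at 25 °C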
tim10-1 confirm – tim10-1 yeast growth inhibition, confirmed; shares compounds with tim10-1 inh; S. cerevisiae tim10-1 ts strain growth, BacTiter-Glo, 24 h; inhibition, % at 20 µM; actives 56% (n = 7,400); AID 463213;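 active = inhibition of yeast growth at or above a set limit in either of two repeat tests at 20 µM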;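 note: tim10-1 mutant grown at permissive 25 °C to find synthetic lethal compounds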
Hits are given with their value; i = inactive; nt = no result given.

SMILES	TIM10 inh	tim10-1 inh	NALP1 inh	NALP3 yeast inh	V-ATPase pHluor	tim23-1 inh	tim10-1 confirm
Cc1nc2scc(C)n2c(=O)c1S(=O)(=O)N1CCN(c2cccc(C(F)(F)F)c2)CC1	i	50.1	i	i	i	i	43.1
C#CCN(C)CC/C=C1\c2ccccc2CSc2ccccc21	i	44.1	i	i	i	i	i
Cc1ccccc1N(CC(=O)NCc1ccccc1)C(=O)CCC(=O)Nc1nccs1	i	i	i	i	i	i	nt
COc1cccc(CN2CCN(S(=O)(=O)c3ccc(Br)cc3)CC2)c1	i	i	i	i	i	i	nt
N#C/C(=C\Nc1ccc(Cl)cc1)S(=O)(=O)c1ccccn1	i	i	i	i	i	i	nt
C=CCN(C)CC/C=C1\c2ccccc2CSc2ccccc21	i	i	i	i	i	i	nt
CCOc1ccccc1NC(=O)/C=C/C(N)=O	i	40	54	i	i	i	34
Cc1coc2c1C(=O)C(=O)c1c-2ccc2c(C)cccc12	i	51	nt	i	i	i	i
Cc1ccc(NC(=O)CCNCc2ccco2)cc1S(=O)(=O)N(C)C	i	i	i	i	i	i	nt
CC(=O)C1=C(c2ccccc2)NC(=O)NC1c1cccs1 (centres undefined)	i	i	i	i	i	i	nt
Clc1ccc2c(c1)-c1nnc(Br)n1-c1ccccc1S2	i	47.5	i	i	i	i	i
COc1ccc(CCNC(=S)NC(=O)c2cccc([N+](=O)[O-])c2)cc1OC	i	41	i	i	i	i	i
CC(C)(C)NC(=O)Nc1ccc(F)c(Cl)c1	i	46	i	i	i	i	44
NC(=S)Nc1cccc2cccnc12	i	i	i	i	i	i	nt
CC1CCCCC12NC(=O)N(CC(=O)NNC(=O)c1ccc(Br)cc1)C2=O (centres undefined)	i	i	nt	i	i	i	nt
Brc1ccc(-c2cn3c(n2)CCc2ccc4cccnc4c2-3)cc1	i	46	i	i	i	i	32
O=C(C(c1ccccc1)c1ccccc1)N1CC[C@@]2(O)CCCC[C@H]2C1	i	i	i	i	i	i	nt
COc1cc(OC)c(C=CC(=O)c2ccccc2O)c(OC)c1	nt	nt	nt	nt	i	nt	nt
COc1ccc(CCNC(=O)C(=O)NCc2ccc(Cl)cc2)cc1OC	i	i	i	i	i	i	nt
Cc1cc(C)n(S(=O)(=O)c2cc(Cl)ccc2Cl)n1	i	40	i	i	i	i	i
Oc1c(Cl)cc(Cl)c2c1NCCC2	i	49.7	53.0	i	i	i	i
Cc1cc(=O)n2c(n1)SCOC2	i	i	i	i	i	i	nt
CC(C)(C)S(=O)N1Cc2cn(Cc3ccccc3)c(=O)cc2[C@H]1CCO (some centres undefined)	nt	nt	nt	nt	i	nt	nt
Cc1c(C=O)c2ccccn2c1C(=O)c1ccc(Cl)c([N+](=O)[O-])c1	i	i	i	i	i	i	nt
CCOC(=O)c1ccc(N=c2ssnc2Cl)cc1	i	41	i	i	i	i	40
SMILES	TIM10 inh	tim10-1 inh	NALP1 inh	NALP3 yeast inh	V-ATPase pHluor	tim23-1 inh	tim10-1 confirm
CC(=O)c1ccccc1NC(=O)COC(=O)c1cc2ccccc2[nH]1	i	i	nt	i	i	i	nt
COc1ccc(C(=O)/C=C/c2ccccc2)c(OC)c1	i	40	i	i	i	i	i
Cc1ccc(-c2ccc(/C=N\n3cnnc3)o2)c(Br)c1	i	i	i	i	i	i	nt
C[C@@H]1C(=O)O[C@H](C)[C@H]1C[C@@H](O)[C@](C)(O)C1CC[C@@]2(O)C3=CC(=O)[C@@H]4C[C@@H](O)[C@@H](O)C[C@]4(C)C3CC[C@]12C (some centres undefined)	i	i	nt	i	i	i	nt
COc1ccc(-c2cc(C(=O)OCc3ccccn3)c3ccccc3n2)cc1	i	42	i	i	i	i	i
CCOC(=O)CC(=O)CSc1nc2cc(C)ccc2cc1C	i	43.7	i	i	i	i	i
C/C(=N\N1CCN(C2c3ccccc3-c3ccccc32)CC1)c1ccco1	i	41	i	i	i	i	i
CC(C)/C(=N\NS(=O)(=O)c1ccc(Br)cc1)c1cccs1	i	41.2	i	i	i	i	33.9
CCCn1nnc(NC(=O)c2cccc(OCc3ccccc3)c2)n1	i	44	i	i	i	i	36
COc1ccc(/C=C2\CCC/C(=C\c3ccc(OC)c(OC)c3OC)C2=O)c(OC)c1OC	i	40.7	i	i	i	i	i
CCN(CC)c1nc(-c2cccc(OC)c2O)nc2ccccc12	i	46.6	i	i	i	i	36.2
Nc1ccc(S(=O)(=O)N2CCC(Cc3ccccc3)CC2)cc1	i	i	i	i	i	i	nt
CC(C)c1ccc(NC2CCCN(C(=O)c3n[nH]c4c3CCC4)C2)cc1 (centres undefined)	i	i	i	i	i	i	nt
Cc1cccc2c(N=O)c(O)n(CCc3ccccc3)c12	i	41	i	i	i	i	i
COc1ccc(/C=N/c2c(-c3ccc(OC)cc3)nc3n2CCS3)cc1	i	40.4	i	i	i	i	i
CC(=O)Nc1ccc2c(c1)Cc1cc(N3C(=O)C=CC3=O)ccc1-2	nt	nt	nt	nt	i	nt	nt
CCOC(=O)NC1(NC2CCCCC2)Oc2ccccc2O1	i	40	i	i	i	i	i
CCOc1ccc(OCc2ccc(C(=O)N3CCCC(C)C3)cc2)cc1 (centres undefined)	i	41.1	i	i	i	i	i
O=C(CNC(=O)C1CCCCC1)NCc1ccco1	i	i	i	i	i	i	nt
COC(=O)C1=C(C)NC(C)=C(C(=O)O[C@@H]2CCCN(Cc3ccccc3)C2)[C@@H]1c1cccc([N+](=O)[O-])c1	i	45	nt	i	i	i	i
N/C(=N\c1nc2ccccc2o1)NC(=O)c1ccccc1Br	i	i	i	i	i	i	nt
CCN(CC(=O)NCc1ccc(Cl)cc1)C(=O)COc1ccc(Cl)cc1Br	i	i	nt	i	i	i	nt
N/C(=N\OC(=O)CSc1ccccc1)c1cccc([N+](=O)[O-])c1	i	42	i	i	i	i	40
Cc1cc(N2CCCCC2)nc(SCc2ccc(C#N)cc2)n1	i	47	i	i	i	i	i
COCC(=O)OCC(=O)N1N=C(c2ccc(Cl)cc2)CC1c1ccco1 (centres undefined)	i	i	i	i	i	i	nt
CCOC(=O)C1CCN(C(=O)c2ccc(C)o2)CC1	i	i	nt	i	i	i	nt
Cc1ccc(-c2csc(N(CCO)CCCn3c(C(F)(F)F)nc4ccccc43)n2)cc1	i	44	i	i	i	i	i
CCOC(=O)N1CCN(C(=O)c2ccc(CSc3ccc(Cl)cc3)cc2)CC1	i	45	i	i	i	i	45
CC(OC(=O)/C=C/c1ccc2ccccc2n1)C(=O)NCc1ccccc1 (centres undefined)	i	41	nt	i	i	i	i

Bioassay records deposited in PubChem BioAssay by several laboratories.
